Source: PubChem BioAssay
For some of these results: Results with a measured potency or affinity are listed apart. Active and inactive are the calls of the source. Unless noted, no rule for the calls is given here.

Columns and labels:
[1] = antimalarial activity against Dd2 strain (AID 2302;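 active = growth inhibition above 50% at the single 2 µM test dose, taken to imply half-maximal potency below 2 µM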;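 also: 0% = DMSO untreated growth and 100% = chloroquine plus artemisinin killed control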); conditions: P. falciparum Dd2 in RBCs, LDH growth readout, 72 h; at 2 µM; stronger effect = higher value
[2] = HepG2 cytotoxicity, primary screen, cytotoxicity control for P. falciparum antimalarial project, cell-based, ATP luminescence (AID 2303;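 active = inhibition above 50%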;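 also: 0% = DMSO wells and 100% = digitonin-killed cells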); conditions: HepG2 viability, 24-48 h, at 10 µM, stronger effect = higher value
[3] = target: L-lactate dehydrogenase (Plasmodium falciparum (isolate CDC / Honduras)) (UniProt Q27743); test: PfLDH activity inhibition – cell lysate, 3D7 strain, counter-screen for P. falciparum growth inhibition project (AID 2304);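 also: 0% = vehicle and 100% = reference inhibitor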; conditions: P. falciparum 3D7 crude extract, LDH APAD/NBT absorbance; at 2 µM; stronger effect = higher value
L-lactate dehydrogenase (Plasmodium falciparum (isolate CDC / Honduras)), sequence (Q27743 whole entry, looked up): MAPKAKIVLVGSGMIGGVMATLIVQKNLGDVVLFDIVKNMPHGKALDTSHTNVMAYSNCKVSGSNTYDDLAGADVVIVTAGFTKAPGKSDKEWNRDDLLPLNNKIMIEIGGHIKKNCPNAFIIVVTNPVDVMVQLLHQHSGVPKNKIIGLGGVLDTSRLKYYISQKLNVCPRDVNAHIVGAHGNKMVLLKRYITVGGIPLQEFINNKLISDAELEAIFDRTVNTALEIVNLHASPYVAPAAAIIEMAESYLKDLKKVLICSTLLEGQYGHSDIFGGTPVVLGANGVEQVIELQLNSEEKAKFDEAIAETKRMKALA

[4] = inhibition of 3D7 malaria parasite growth – strain 3D7 (AID 2306);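 also: 0% = DMSO wells and 100% = chloroquine plus artemisinin control wells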; conditions: P. falciparum 3D7 erythrocytic growth, LDH absorbance, 72 h; at 2 µM; stronger effect = higher value
[5] = target: Calcium-dependent protein kinase 1 (Plasmodium falciparum (isolate 3D7)) (UniProt P62344); test: PfCDPK1 kinase inhibitors, biochemical, TCAMS library (AID 1159585; cut-off not given, nearly all actives have IC50 up to about 0.98 µM;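 also: inhibitors leave more ATP so luminescence rises with inhibition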); conditions: recombinant PfCDPK1, Kinase-Glo ATP depletion luminescence
Calcium-dependent protein kinase 1 (Plasmodium falciparum (isolate 3D7)), sequence (P62344 whole entry, looked up): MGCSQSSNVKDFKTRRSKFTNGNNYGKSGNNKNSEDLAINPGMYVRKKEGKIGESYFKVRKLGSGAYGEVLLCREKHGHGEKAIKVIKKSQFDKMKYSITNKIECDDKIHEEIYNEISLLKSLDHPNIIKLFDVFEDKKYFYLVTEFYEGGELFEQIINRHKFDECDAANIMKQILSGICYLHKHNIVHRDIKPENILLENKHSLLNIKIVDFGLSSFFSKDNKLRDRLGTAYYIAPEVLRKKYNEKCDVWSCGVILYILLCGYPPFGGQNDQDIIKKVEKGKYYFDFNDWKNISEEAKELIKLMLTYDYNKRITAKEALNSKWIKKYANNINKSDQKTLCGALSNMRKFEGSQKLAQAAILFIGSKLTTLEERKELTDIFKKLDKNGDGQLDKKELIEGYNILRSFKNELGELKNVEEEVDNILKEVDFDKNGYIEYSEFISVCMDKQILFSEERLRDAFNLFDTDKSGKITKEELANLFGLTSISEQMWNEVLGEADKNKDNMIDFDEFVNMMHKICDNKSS

[6] = target: Plasmodium falciparum protein kinase 6 (PK6, PF3D7_1337100) (UniProt Q8IDW1); test: PfPK6 kinase inhibitors, biochemical, TCAMS library (AID 1159586); conditions: recombinant PfPK6, Kinase-Glo ATP depletion luminescence
Plasmodium falciparum protein kinase 6 (PK6, PF3D7_1337100), sequence (Q8IDW1 1-305): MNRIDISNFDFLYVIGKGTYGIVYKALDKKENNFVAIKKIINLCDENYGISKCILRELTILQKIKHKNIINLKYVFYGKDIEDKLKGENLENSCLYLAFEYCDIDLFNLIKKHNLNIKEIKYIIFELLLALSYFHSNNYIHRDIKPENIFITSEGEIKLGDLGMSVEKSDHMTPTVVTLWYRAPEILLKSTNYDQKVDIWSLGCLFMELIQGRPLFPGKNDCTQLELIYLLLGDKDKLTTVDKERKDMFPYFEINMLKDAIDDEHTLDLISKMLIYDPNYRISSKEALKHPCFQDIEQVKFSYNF

[7] = target: Protein kinase 7 (PK7), Plasmodium falciparum 3D7 (PF3D7_0213400) (UniProt Q7YTF7); test: inhibition of Plasmodium PK7 catalytic activity – biochemical, TCAMS antimalarial set, Kinase-Glo luminescence (AID 1159587); conditions: recombinant PfPK7, Kinase-Glo ATP depletion luminescence
Protein kinase 7 (PK7), Plasmodium falciparum 3D7 (PF3D7_0213400), sequence (Q7YTF7 1-343): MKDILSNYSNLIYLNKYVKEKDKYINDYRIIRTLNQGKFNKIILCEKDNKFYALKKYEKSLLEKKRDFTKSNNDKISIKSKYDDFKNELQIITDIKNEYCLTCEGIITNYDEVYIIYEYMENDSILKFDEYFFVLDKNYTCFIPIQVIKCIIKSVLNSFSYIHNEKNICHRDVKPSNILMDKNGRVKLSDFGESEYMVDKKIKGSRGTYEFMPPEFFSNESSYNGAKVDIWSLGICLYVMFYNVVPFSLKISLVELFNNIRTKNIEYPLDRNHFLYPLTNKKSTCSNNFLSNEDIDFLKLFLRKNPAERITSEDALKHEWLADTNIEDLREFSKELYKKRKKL

[8] = target: Calcium-dependent protein kinase 4 (Plasmodium falciparum (isolate 3D7)) (UniProt Q8IBS5); test: PfCDPK4 kinase inhibitors, biochemical, TCAMS library (AID 1159588; cut-off not given, nearly all actives have IC50 up to about 0.91 µM); conditions: recombinant PfCDPK4, Kinase-Glo ATP depletion luminescence
Calcium-dependent protein kinase 4 (Plasmodium falciparum (isolate 3D7)), sequence (Q8IBS5 whole entry, looked up): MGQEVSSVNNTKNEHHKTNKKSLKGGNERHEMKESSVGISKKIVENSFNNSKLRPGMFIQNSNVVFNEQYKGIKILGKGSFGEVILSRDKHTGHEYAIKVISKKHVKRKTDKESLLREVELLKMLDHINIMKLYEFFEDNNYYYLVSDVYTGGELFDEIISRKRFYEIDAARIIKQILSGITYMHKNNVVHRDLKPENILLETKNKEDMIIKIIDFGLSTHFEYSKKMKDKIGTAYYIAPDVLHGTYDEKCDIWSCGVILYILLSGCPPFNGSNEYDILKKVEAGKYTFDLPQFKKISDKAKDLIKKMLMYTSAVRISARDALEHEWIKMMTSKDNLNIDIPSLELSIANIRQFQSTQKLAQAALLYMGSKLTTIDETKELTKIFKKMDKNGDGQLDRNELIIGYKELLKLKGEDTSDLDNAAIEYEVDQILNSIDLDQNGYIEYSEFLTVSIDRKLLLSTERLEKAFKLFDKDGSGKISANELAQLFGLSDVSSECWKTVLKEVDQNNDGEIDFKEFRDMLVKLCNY

Cc1oc(-c2ccc(Cl)cc2)cc1C(=O)NCCC1CCN(CCCCCNC(=O)/C=C/c2ccc(Cl)c(Cl)c2)CC1
active: growth inhibition [1] 88% | inhibition [2] 100% | growth inhibition [4] 100%
inactive: inhibition [3] -4% | outcome [5] | outcome [6] | outcome [7] | outcome [8]

CCCCN1CC[C@@H](CCC(O)c2cc(OCCC)nc3ccc(OC)cc23)[C@@H](CC)C1 (stereo not given in full)
inactive: inhibition [2] 23% | inhibition [3] -4% | outcome [5] | outcome [6] | outcome [7] | outcome [8]
active: growth inhibition [1] 99% | growth inhibition [4] 100%

CC(C)CNCc1cccc(-c2ccccc2CNC2CCN(Cc3ccccc3)CC2)c1
inactive: growth inhibition [1] 39% | inhibition [2] 25% | inhibition [3] -6% | outcome [5] | outcome [6] | outcome [7] | outcome [8]
active: growth inhibition [4] 100%

CCc1cn2c3c(cc(C(=O)N[C@@H](Cc4ccccc4)[C@H](O)CNC(C)(C)CCCC(C)C)cc13)N(C)S(=O)(=O)C2
inactive: inhibition [3] 8% | outcome [5] | outcome [6] | outcome [7] | outcome [8]
active: growth inhibition [1] 98% | inhibition [2] 71% | growth inhibition [4] 98%

O=C(CCCCCNC(=O)c1ccc(O)c(-c2ccc(Cl)c(Cl)c2)c1)NCc1cccc2ccccc12
active: growth inhibition [4] 99%
inactive: growth inhibition [1] 15% | inhibition [2] 2% | inhibition [3] -2% | outcome [5] | outcome [6] | outcome [7] | outcome [8]

Cc1cc(C(=O)OCC(=O)Nc2c(C)n(C)n(-c3ccccc3)c2=O)c(C)n1-c1ccc(F)cc1
active: growth inhibition [1] 99% | growth inhibition [4] 100%
inactive: inhibition [2] -4% | inhibition [3] -1% | outcome [5] | outcome [6] | outcome [7] | outcome [8]

CCCCCOc1ccc(N2C(N)=NC(N)=NC2(C)C)cc1
inactive: growth inhibition [1] -4% | inhibition [2] 24% | inhibition [3] -4% | outcome [5] | outcome [6] | outcome [7] | outcome [8]
active: growth inhibition [4] 97%

CC1CCCC(Nc2noc(-c3sccc3Br)n2)C1 (stereo not given)
active: growth inhibition [1] 99% | growth inhibition [4] 102%
inactive: inhibition [2] 7% | inhibition [3] 0% | outcome [5] | outcome [6] | outcome [7] | outcome [8]

COc1ccc(CNCc2ccc(-c3ccc(CNCCc4ccccc4)cn3)cc2)cn1
inactive: growth inhibition [1] 44% | inhibition [2] 16% | inhibition [3] 1% | outcome [5] | outcome [6] | outcome [7] | outcome [8]
active: growth inhibition [4] 97%

CO/C(=C\C=C/c1cc2cc(Cl)c(Cl)cc2[nH]1)C(=O)NC1CC(C)(C)N(C)C(C)(C)C1
inactive: growth inhibition [1] 34% | inhibition [3] -1% | outcome [5] | outcome [6] | outcome [7] | outcome [8]
active: inhibition [2] 65% | growth inhibition [4] 93%

COc1ccc2c(c1)CCN(CCN1CCC(CNC(=O)c3ccc(-c4ccc(C#N)cc4)cc3)CC1)C2
inactive: inhibition [2] 40% | inhibition [3] 2% | outcome [5] | outcome [6] | outcome [7] | outcome [8]
active: growth inhibition [1] 51% | growth inhibition [4] 100%

O=C(/C=C/c1ccc(Cl)c(Cl)c1)NCCCCCCN1CCCN(C(=O)Nc2cccc(C(F)(F)F)c2)CC1
active: growth inhibition [4] 95%
inactive: growth inhibition [1] 0% | inhibition [2] 25% | inhibition [3] -3% | outcome [5] | outcome [6] | outcome [7] | outcome [8]

FC(F)(F)c1ccc2nc(-c3cccc(-c4cccc(CNCc5cnn(-c6ccccc6)n5)c4)c3)[nH]c2c1
inactive: growth inhibition [1] 28% | inhibition [2] 6% | inhibition [3] -5% | outcome [5] | outcome [6] | outcome [7] | outcome [8]
active: growth inhibition [4] 100%

CC(C)c1cccc(OCC2CCN(c3ccc(C(=O)Nc4ccccc4)cn3)CC2)c1
inactive: inhibition [2] 9% | inhibition [3] 4% | outcome [5] | outcome [6] | outcome [7] | outcome [8]
active: growth inhibition [1] 90% | growth inhibition [4] 95%

O=C(NC1c2ccccc2Oc2ccccc21)c1ccccc1O
inactive: growth inhibition [1] -3% | inhibition [2] -3% | inhibition [3] -1% | outcome [5] | outcome [6] | outcome [7] | outcome [8]
active: growth inhibition [4] 95%

Cc1cccc2[nH]c(-c3cccc(-c4ccc(CN5CCC(C(N)=O)CC5)cc4)c3)nc12
inactive: growth inhibition [1] 9% | inhibition [2] -1% | inhibition [3] 4% | outcome [5] | outcome [6] | outcome [7] | outcome [8]
active: growth inhibition [4] 89%

CCN(CCCN1CCCCC1)c1cc(C)nc(Nc2ccc3c(c2)CCC3)n1
inactive: inhibition [2] 32% | inhibition [3] 5% | outcome [5] | outcome [6] | outcome [7] | outcome [8]
active: growth inhibition [1] 93% | growth inhibition [4] 100%

O=C(Nc1ccc(-c2nc3ccc(NC(=O)c4ccc(Br)cc4)cc3[nH]2)cc1)c1ccc(Br)cc1
active: growth inhibition [4] 98%
inactive: growth inhibition [1] 4% | inhibition [2] 40% | inhibition [3] 3% | outcome [5] | outcome [6] | outcome [7] | outcome [8]

COC(=O)c1ccc2nc(-c3ccc(/C=C/C(=O)NCc4ccc(Cl)c(Cl)c4)cc3)[nH]c2c1
active: growth inhibition [4] 81%
inactive: growth inhibition [1] 3% | inhibition [2] 13% | inhibition [3] -3% | outcome [5] | outcome [6] | outcome [7] | outcome [8]

O=C(Nc1ccccc1)Nc1cccc(-c2ccc(-c3nc4ccc(C(F)(F)F)cc4[nH]3)cc2)c1
active: growth inhibition [4] 101%
inactive: growth inhibition [1] 37% | inhibition [2] 48% | inhibition [3] -3% | outcome [5] | outcome [6] | outcome [7] | outcome [8]
